Among all 53,000 sequences or so, about 3,700 (7%) were called active. This is one part of a sample in which actives are shown more often than they occur.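 Rule for the calls: active = gene knockdowns whose robust z-score for IL-1 alpha signal is at least 2 or at most -2, so actives lie on both sides; inactive = the rest.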

The assay in a line: Components of the Cytosolic LPS Sensing Pathway: Gene Identification via Genome-wide siRNA Screen.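 Note: robust z of the log signal after scaling to non-targeting control siRNA wells of the plate.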 The following applies: RAW264.7 macrophages, IL-1a HTRF, actives lie on both sides, screened at 100 nM (by protocol), cells primed 5 h with Pam3CSK4 first. Put shortly: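 Three distinct siRNAs per gene were tested singly at 100 nM in RAW264.7 macrophages. Following Pam3CSK4 priming and 24 hour LipidA transfection, IL-1a secretion was read by HTRF.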
As to CGAGUUCAUCAAAAAGGAATT against Kansl1l, the z-score is 0.708 (inactive). As to GGGAUGUGUCCUGACUUUUTT against Zfp941, the z-score was -0.402 (inactive).

Consider GCCCUAAAUCCUUUUAUUATT against Trpc7, for which the z-score was 2.78 (active). In the case of GGUGUACCAGAAUGAGAAGTT against Akr1b3 it was 0.611 (inactive); in that of GGUAGAGACCGCAUAGAAATT against Aqp8, 2 (inactive). As for GGAAGACCUUGUGUUUGCATT against Mmp13, the figure is -0.692 (inactive). In the case of CCCACUCUUUGUGUACUGATT against Olfr262 it was -2.1 (active). With CCUGAUACCCAAAGACUCATT against Dnaic1, the z-score was -1.38 (inactive). As for GGGAAACAAACAGAAGAACTT against Cfap65, the figure is -1.2 (inactive); as for CGAAUGUCCUGGAAGCAAATT against Olfr142, -0.0904 (inactive).

As for GCGAGAGAUCCCUCUGAAATT against Pigs, the z-score is -0.284 (inactive). Regarding GGUUAUUCUCAUUUCGGAUTT against Phospho1, the z-score was 1.53 (inactive). For GCAGUUGACCACAGAAAAUTT against BC061237, the z-score is -1.35 (inactive). In the case of GCAUAGGGUCAUUUCAAGCTT against Kif23 it was 0.0957 (inactive); in that of GGCAUCAAAAAGCAGACAATT against Erich2, -1.98 (inactive). As for GCUAUUCAAUGGACCAGAATT against Olfr490, the figure is -2.26 (active); as for GGAAACGUAUGAACAAUAATT against Sema4f, 0.896 (inactive). In the case of GCUGAUCGCUUUGAUUCGATT against Fkbp11 it was -0.495 (inactive). Consider GGCUCAAUAAUGUUUUCAATT against Smpd3, for which the z-score was 3.18 (active). In the case of GGAUUUUGAAUUAUGGGAUTT against Relch it was -0.0955 (inactive); in that of CCUUCUGCGGCUCAGUCUATT against Bach2os, -0.199 (inactive). In the case of GGAGAAACUAUGAUCUUUATT against Mmp13 it was 0.117 (inactive); in that of GGUACUCUGUGGAUAUCCCTT against Rpl27, -0.224 (inactive).

As for GGAAAACCUAAUAAGGUUCTT against Iqce, the z-score is 2.72 (active).

Regarding CCGUGGAAACAGUCCUGAATT against Nudcd1, the z-score is 0.646 (inactive). As for “GGUGGAAUAACAGAUAAAATT against Cutc”, the figure is 0.255 (inactive); as for GGGCAUAGUGACCAGGUUATT against Fgf14, 2.67 (active); as for CCAUCUAACCCUAUAUUAGTT against G6pdx, -1.21 (inactive). As for GCCAGUGCAUGAAAGAUAUTT against Kansl1l, the figure is -0.772 (inactive). In the case of GGACUAUUCUGAGAAUCCCTT against Olfr821 it was -1.69 (inactive).
